Source: PubChem
Marburg entry inh – Marburg virus entry inhibition; Marburg virus pseudotyped entry inhibition, cell reporter; Potency, µM (doses to about 37.8 µM), for inactives: at the top dose activity change, negative = inhibition, usual class: inhibitors; hit rate 1.8% among 300,000; AID 540276; calls by dose curve; tested in HEK293 cells; further: potency means the concentration at half of the fitted maximal effect; on the % scale 0 is the no-effect control and ±100 the full control effect
Pf growth 96h – P. falciparum growth inhibition at 96 hours; Potency, µM (top dose mostly 28.7 µM), for the others: at the highest dose activity change, negative = inhibition, actives largely listed as inhibitors; P. falciparum luciferase reporter growth, 96 h; hit rate 6.9% among 320,000; further: potency means the concentration at half of the fitted maximal effect; on the % scale 0 is the no-effect control and ±100 the full control effect
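Delayed-death screen, second-generation endpoint: infected erythrocytes, 2% hematocrit, 0.05% parasitemia final; 96 hours at 37 C, 5% CO2; luciferase detection reagent; luminescence decrease equals reduced growth.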
Cycloheximide cs – counter-screen hit for Shiga toxin inhibitors, cycloheximide. cell reporter, cycloheximide protein synthesis inhibition counterscreen. hit rate 12% among 300,000. max response, %; in the data active means max response mostly above about 13%, no sharp cut-off; inactive means mostly below about 14%; further: read at 38.3 µM for the half of the compounds with a filed dose; 0% is about no effect
Pf growth 48h – inhibits P. falciparum growth in the first generation, 48 h. P. falciparum luciferase growth in erythrocytes, 48 h. Potency, µM (doses to about 28.7 µM), inactives show at the highest dose activity change, negative = inhibition, hits mostly inhibitors. AID 504832. hit rate 5.9% among 310,000; further: potency means the concentration at half of the fitted maximal effect; on the % scale 0 is the no-effect control and ±100 the full control effect
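Growth was read as firefly luciferase luminescence after a 48 h, 37 C, 5% CO2 exposure of compounds to reporter-bearing P. falciparum cultures (0.1% parasitemia, 2% hematocrit final) in Albumax-supplemented RPMI 1640.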
Shiga toxin inh – Shiga toxin inhibition | inhibition, % at 38.7 µM | hit rate 9.2% among 290,000 | Vero cells, Shiga toxin protein synthesis inhibition reporter; in the data active means inhibition mostly above about 28%, no sharp cut-off; inactive means mostly below about 43%; further: 0% is about no effect
Lassa entry inh – Lassa virus entry inhibition | hit rate 1.2% among 300,000 | Lassa virus pseudotype entry inhibition, cell reporter | Potency, µM (series often up to 37.9 µM), for inactives: at the highest dose activity change, negative = inhibition, actives largely listed as inhibitors; calls by dose curve; tested in HEK293 cells; further: potency means the concentration at half of the fitted maximal effect; on the % scale 0 is the no-effect control and ±100 the full control effect; nearly all actives have a fitted effect of over 50% in size
* marks the source's active call; other numbers are inactive results; i = inactive; ? = inconclusive; . = no result given; ! = a repeat was not active; [ ] = remark or other dose. An excerpt weighted towards active compounds, which were near 19% of everything screened. Unless noted, the call rests on the fitted dose curve; in most records, active means well fitted inhibition curve with a large enough effect; inconclusive means small, poorly fitted or top-dose-only effect, or another doubt; inactive means no such curve, though single readings can be large or run the other way.

SMILES	Marburg entry inh	Pf growth 96h	Cycloheximide cs	Pf growth 48h	Shiga toxin inh	Lassa entry inh
CCN(CCCNC(=O)CCCCn1c(=O)[nH]c2ccccc2c1=O)c1ccccc1	?	107.6%	-4.1	?	-20.0	?
COc1ccc(Nc2c3c(nc4ccccc24)CCCC3)cc1OC	8.91µM*	0.8%	-7.3	-17.7%	-2.9	-24.4%
NC(=O)C1CCN(C(=O)c2ccc(Oc3ccccc3)cc2)CC1	-6.3%	14.1%	-2.4	.	-5.2	-8.4%
CCN(CC)c1ccc(NC(=O)c2cnn(CC)c2)cc1	?	?	43.9*	?	99.5*	26.7%
CC(C)CC(COCc1ccc(C(F)(F)F)cc1)N1CCN(C(=O)c2ccc(C(F)(F)F)cc2)CCC1=O (stereo not given)	?	?	0.2	?	14.3	-2.8%
Clc1ccc(-n2ncc3c(NCc4cccnc4)ncnc32)cc1Cl	.	75.8%	34.3*	103.2%	27.4	.
COC(=O)[C@@H]1CC[C@H](C)[C@@H](c2ccc(C)cc2)N1C(=O)c1ccc(/C=N\OC[C@@H]2O[C@H](c3ccccc3)C=C[C@@H]2Oc2ccc(OC)cc2)cc1	-6.6%[14.2 µM]	.	.	.	.	.
CCCCCCSC1=C(C#N)C(c2ccccc2)CC(=O)N1 (stereo not given)	-12.9%	-16.1%	16.8	-7.3%	6.9	-2.5%
CCOc1ccc(NC(=O)CSc2cc(C)c3ccccc3n2)cc1	.	.	.	.	.	-3.9%[46.1 µM]
CC(C)(C)Nc1ncnc2c1cnn2-c1ccccc1	.	158.8%	56.8*	61.7%	95.6*	.
FC(F)(F)c1ccc(C2[C@H]3CN(Cc4cccnc4)[C@H](c4ccccc4)C34CC2(c2cccnc2)C4)cc1 (stereo not given in full)	.	1.47µM*	-3.2	1.85µM*	-3.2	.
O=c1[nH]c(=O)n(-c2ccccc2)c2c1C(C(F)(F)F)(C(F)(F)F)N=C(C1CCCCC1)N2	-5.0%	?	-4.0	?	-12.9	?
N#C/C(=C\c1cc(O)c(O)c(O)c1)C(N)=O	1.3%	?	-2.1	10.4µM*	-7.9	.
CCCC12CN3CC(C)(CN(C1)C3c1cn(C)c3ccccc13)C2=O (stereo not given)	-19.0%[46.1 µM]	.	.	.	.	-10.4%[46.1 µM]
CC(C)CC(=O)Nc1sc2c(c1C(=O)O)CCCCC2	.	?	2.1	11.3%	35.5	.
CCOC(=O)c1ccc(N2CCN(c3ccccc3F)CC2)c(NC(=O)Nc2cccc(OC)c2)c1	?	?	4.4	5.22µM*	-6.4	?
CC(=O)Nc1cc(-n2cnnn2)ccc1C	0.8%[46.1 µM]	?	-2.4	-22.2%	11.0	-5.2%
CN(CC(=O)NCCCN1CCOCC1)S(=O)(=O)c1ccc(F)cc1	-8.4%[46.1 µM]	1.3%	-3.7	6.6%	-10.2	13.0%
CC(=O)Nc1ccc(S(=O)(=O)NNC(=S)NCC2CCCO2)cc1 (stereo not given)	.	?	-3.0	-0.5%	11.2	.
CC(C)OCCCNC(=S)N1CCC(C(=O)c2ccc(Cl)cc2)CC1	?	-27.4%	4.3	-7.3%	25.4	-19.3%
NC(=O)CSc1nc2ccccc2c(=O)n1Cc1ccccc1	.	99.2%	1.3	7.3%	-7.9	.
O=C(COc1cc2oc(=O)c3c(c2cc1Cl)CCC3)Nc1ccccn1	.	14.5%	2.3	24.6%	-2.9	.
Cc1ccc(Cl)cc1NC(=O)C(NS(=O)(=O)c1cccs1)c1ccccc1 (stereo not given)	?	?	-1.5	-7.1%	-5.6	?
CCOC(=O)c1cnn(-c2ccccn2)c1N	?	?	63.4*	201.6%	99.2*	0.6%
O=C(CN(C(=O)c1csnn1)c1cccc(C(F)(F)F)c1)NC1CCCC1	-3.8%[46.1 µM]	21.9%	-1.9	1.5%	-13.2	24.4%
SMILES	Marburg entry inh	Pf growth 96h	Cycloheximide cs	Pf growth 48h	Shiga toxin inh	Lassa entry inh
CCCC(C(=O)NC1CCCC1)N(C(=O)Cn1nnc(-c2ccc(C)o2)n1)c1ccccc1F (stereo not given)	?	?	-1.8	?	-2.1	-16.6%[46.1 µM]
O=C(O)CCc1ccc(-c2ccc(Br)cc2)o1	-4.3%	-1.8%	9.4	11.0%	38.9*	5.3%
O=C(CCC(=O)N(CC(=O)NC1CCCCC1)c1ccc2c(c1)OCCO2)Nc1ccccn1	.	60.6%	20.6*	35.4%	14.6	.
C=CCNC(=O)c1ccc(OC2CCN(S(=O)(=O)N(C)C)CC2)cc1	29.3%[14.2 µM]	-0.1%	50.5*	-9.4%	95.4*	16.6%
CC(=O)Nc1ccc(S(=O)(=O)Nc2cccn(Cc3ccc(C)cc3)c2=O)cc1	0.7%[46.1 µM]	-4.8%	-0.5	-14.8%	-1.0	-24.1%[46.1 µM]
Cc1ccnc2nc(C(=O)Nc3nnc(CC(C)C)s3)nn12	3.2%	30.0%	8.6	.	25.2	-5.5%
COC(=O)CN(C)C(=O)c1ccc(OC2CCN(S(=O)(=O)N(C)C)CC2)cc1	1.8%	?	21.1*	12.8%	33.4*	-1.1%
CC(C)NC(=O)c1nc2ccccc2s1	?	2.1%	23.7*	47.6%	30.5*	16.2%
Cc1ccc(-c2nnn(CCC(=O)NC3CCCC3)n2)cc1	20.6%	?	17.0*	-18.4%	32.1	0.1%
COc1cccc(NC(=O)COC(=O)COc2ccccc2[N+](=O)[O-])c1	29.7%	-15.9%	-6.7	0.8%	-10.7	0.7%
COc1ccc(CN2C(=O)c3ccc(C(=O)O)cc3C2=O)cc1	.	9.28µM*	-3.3	.	4.0	.
COc1ccccc1CNC(=O)CCNC(=O)N1CC(=O)Nc2ccccc21	.	?	-3.7	10.2%	-7.2	.
CN(C)CCCNc1cc(O)c2ncccc2c1	.	4.65µM*	.	4.15µM*	.	.
CC(C)c1ccc(NS(=O)(=O)c2cc(Br)cc3c2N(C(=O)C2CC2)CC3)cc1	?	.	.	.	.	-22.3%[46.1 µM]
O=C(N/N=C/c1ccc2c(c1)OCO2)c1cccnc1	2.0%[46.1 µM]	18.1%	48.0*	26.5%	103.5*	17.1%[46.1 µM]
CC(C)=CCC1C(=O)N(c2ccccc2)N(c2ccccc2)C1=O	.	7.57µM*	.	?	.	.
CCC(C(=O)NC1CCCC1)N(C(=O)Cn1nnc(-c2ccc(OC)c(OC)c2)n1)C1CCCCC1 (stereo not given)	?	?	-2.7	9.28µM*	-7.3	-14.5%
CNC(=S)N(C)CCc1cc2c(c(OC)c1C=C1C(=O)NC(=O)NC1=O)OCO2	-14.7%[46.1 µM]	5.22µM*	0.4	?	-15.1	?
Cc1cccc(NC(=O)c2ccc3c(c2)OCCO3)c1C	?	-8.7%	47.0*	109.7%	109.1*	11.2%[46.1 µM]
Cc1nn(C)cc1/C=C/C(=O)c1ccc(O)cc1	?	42.3%	38.0*	30.9%	39.7*	?
N#C/C(=C\c1ccccc1)c1ccccn1	.	60.4%	31.3*	47.7%	91.2*	.
CC(C)C(=O)OCc1cn(-c2ccc(Cl)c(Cl)c2)nn1	-5.8%[46.1 µM]	-2.5%	10.2	i	13.6	-2.7%
COc1ccc([C@@H]2[C@@H]3C(=O)N(C(C)(C)C)C(=O)[C@@H]3[C@]3(C)C(=O)N(c4cccc(F)c4)C(=O)N23)cc1	.	-29.6%	-1.2	14.3%	-7.9	.
